# Test results reported in PubChem BioAssay (EPA / NIEHS).
# Inconclusive results are not listed. Calls of active or inactive are those of the source. Rule for the calls, unless noted: active = hit-call score of the fitted dose curve at least 0.9, where 1 is the maximum; inconclusive = response in the unintended direction; inactive = score below 0.9.
# Columns and labels:
# [1] = TOX21_p53_BLA_p2_viability: Viability Assessment in the Tox21 HCT-116 p53 Agonism Beta-lactamase Assay, Phase 2 (AID 2283591);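 note: compound exposure lasted 16 h at 37 °C; actives lower the ATP signal meaning cytotoxicity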
# Procedure, shortened: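 HCT116 p53-bla cells, 4000/well, dosed after 5 h plating (217-fold dilution of DMSO stocks) and incubated 16 h at 37C. Viability taken as cellular ATP by CellTiter-Glo luminescence after 30 min RT; signal loss marks cytotoxicity.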
# [2] = TOX21_p53_BLA_p3_viability: Viability Assessment in the Tox21 HCT-116 p53 Agonism Beta-lactamase Assay, Phase 3 (AID 2283593);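 note: cells exposed to compound for 16 h before reading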
# Procedure, shortened: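 HCT116 cells, 4000/well, dosed 5 h after plating by pin transfer (217-fold dilution from DMSO stock) and incubated 16 h at 37C, 5% CO2. Viability read as ATP luminescence with CellTiter-Glo after 30 min at room temperature.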
# [3] = target: Cellular tumor antigen p53 (Homo sapiens) (UniProt P04637); experiment: TOX21_p53_BLA_p3_ratio: Tox21 HCT-116 p53 Agonism Beta-lactamase Assay, Ratio, Phase 3 (AID 2283596)
# Sequence of Cellular tumor antigen p53 (Homo sapiens) (P04637 whole entry, looked up): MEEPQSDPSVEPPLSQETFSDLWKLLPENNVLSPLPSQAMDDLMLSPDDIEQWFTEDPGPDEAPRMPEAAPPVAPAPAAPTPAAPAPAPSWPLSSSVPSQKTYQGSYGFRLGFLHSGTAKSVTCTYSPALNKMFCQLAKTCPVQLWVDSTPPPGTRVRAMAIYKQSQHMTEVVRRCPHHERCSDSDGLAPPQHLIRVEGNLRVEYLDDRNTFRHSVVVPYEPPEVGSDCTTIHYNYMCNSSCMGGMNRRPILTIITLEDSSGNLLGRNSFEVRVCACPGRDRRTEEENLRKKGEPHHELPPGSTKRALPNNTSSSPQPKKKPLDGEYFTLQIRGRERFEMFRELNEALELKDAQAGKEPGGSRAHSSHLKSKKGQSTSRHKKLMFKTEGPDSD
# Procedure, shortened: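 Cells were seeded at 4000/well, rested 5 h at 37C, then dosed with DMSO compound solutions (217-fold dilution) for 16 h. CCF4-AM substrate was loaded for 2 h at room temperature, and the 460/530 nm emission ratio was fitted for gain of signal versus DMSO.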
# [4] = TOX21_p53_BLA_p4_viability: Viability Assessment in the Tox21 HCT-116 p53 Agonism Beta-lactamase Assay, Phase 4 (AID 2283597);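 note: hits lower the luminescence signal meaning cytotoxicity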
# Procedure, shortened: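 Viability is taken as cellular ATP: after 16 h compound exposure of HCT116 cells and a 2 h room-temperature CCF4-AM substrate step, CellTiter-Glo reagent is added and luminescence is measured 30 min later.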
# [5] = target: Cellular tumor antigen p53 (Homo sapiens) (UniProt P04637); experiment: TOX21_p53_BLA_p5_ratio: Tox21 HCT-116 p53 Agonism Beta-lactamase Assay, Ratio, Phase 5 (AID 2283599)
# Procedure, shortened: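 HCT-116 p53-bla cells (4000/well) plated 5 h, dosed with compound (217-fold DMSO dilution) for 16 h at 37 C; CCF4-AM substrate 2 h at room temperature. Activity is the 460/530 nm emission ratio (405 nm excitation), fitted in gain-of-signal direction versus DMSO.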
# [6] = TOX21_p53_BLA_p5_viability: Viability Assessment in the Tox21 HCT-116 p53 Agonism Beta-lactamase Assay, Phase 5 (AID 2283600)
# Procedure, shortened: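 Viability is taken from cellular ATP content, measured by luciferase luminescence in the same wells after the beta-lactamase ratio read. Cells are seeded at 4000 per well and exposed to DMSO-dissolved compounds, diluted 217-fold, for 16 h.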
# [7] = target: Cellular tumor antigen p53 (Homo sapiens) (UniProt P04637); experiment: TOX21_p53_BLA_p4_ratio: Tox21 HCT-116 p53 Agonism Beta-lactamase Assay, Ratio, Phase 4 (AID 2283601)
# Procedure, shortened: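 HCT-116 p53 beta-lactamase reporter cells (4000/well) preincubated 5 h, then compound (217-fold dilution of DMSO stock) for 16 h at 37C. CCF4-AM substrate added 2 h at room temperature; 460/530 nm emission ratio fitted upward versus DMSO.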
# [8] = CCTE_Harrill_HTTr_Viability_MCF7: CCTE's 6-hour Cell Viability Assessment for the High-Throughput Transcriptomics (HTTr) Platform, in MCF-7 cells cultured in DMEM + 10% fetal bovine serum, Harrill Lab (AID 2284010; active = hit-call score of the fitted dose curve at least 0.9, where 1 is the maximum; inactive = score below 0.9)
# Procedure, shortened: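 Eight-point concentration series, six-hour exposure. Propidium iodide exclusion imaged to assess membrane integrity as a cytotoxicity readout; bidirectional fitting was done with DMSO as negative control and activity baseline.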
# [9] = CCTE_Harrill_HTTr_Apoptosis_MCF7: CCTE's 6-hour Apoptosis Assessment for the High-Throughput Transcriptomics (HTTr) Platform, in MCF-7 cells cultured in DMEM + 10% fetal bovine serum, Harrill Lab (AID 2284011; active = hit-call score of the fitted dose curve at least 0.9, where 1 is the maximum; inactive = score below 0.9)
# Procedure, shortened: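 Cells are dosed with test chemicals at eight concentrations and imaged 6 hours later for caspase-3/7 activity using a green fluorogenic detection reagent. Activity is fitted in both directions against DMSO controls.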
# [10] = target: Thyroid hormone receptor alpha (Rattus norvegicus) + Thyroid hormone receptor beta (Rattus norvegicus) (UniProt P18113+P63059); experiment: TOX21_TR_LUC_GH3_Antagonist_Followup: Tox21 GH3 Thyroid Hormone Receptor Antagonism Luciferase Follow-Up Assay (AID 2283942)
# Procedure, shortened: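 Luminescence read-out (ONE-Glo, 30 min at room temperature) in GH3 reporter cells challenged with 1.0 nM T3 final. Compounds ran at 92 uM to 5nM over 15 concentrations for 24 h; DMSO served as negative control and baseline.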
# THRB (gene 7068) [11] = target: THRB (gene 7068) (UniProt P10828); experiment: TOX21_TRB_BLA_Antagonist_Followup_ratio: Tox21 Thyroid Hormone Receptor beta Antagonism Beta-lactamase (BLA) Follow-Up Assay, Ratio (AID 2283958)
# Sequence of THRB (gene 7068) (P10828 whole entry, looked up, the tested form may be a part): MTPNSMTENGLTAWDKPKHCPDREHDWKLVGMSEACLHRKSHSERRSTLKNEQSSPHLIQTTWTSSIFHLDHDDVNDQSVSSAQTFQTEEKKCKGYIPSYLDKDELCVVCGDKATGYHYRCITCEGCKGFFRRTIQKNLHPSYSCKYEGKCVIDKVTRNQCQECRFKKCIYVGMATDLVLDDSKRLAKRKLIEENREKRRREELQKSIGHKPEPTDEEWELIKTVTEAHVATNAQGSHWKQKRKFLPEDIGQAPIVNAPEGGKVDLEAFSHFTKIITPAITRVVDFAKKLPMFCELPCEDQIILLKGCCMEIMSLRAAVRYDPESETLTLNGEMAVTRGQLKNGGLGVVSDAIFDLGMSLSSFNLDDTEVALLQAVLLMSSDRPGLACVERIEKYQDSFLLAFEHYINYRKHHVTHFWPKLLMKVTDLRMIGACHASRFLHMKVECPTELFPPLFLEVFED
# Procedure, shortened: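 Using charcoal-stripped 2% FBS medium, human TRβ-LBD/GAL4 reporter HEK293T cells received test compounds for 18 h. The endpoint is the cleaved-to-uncleaved substrate ratio (460/530 nm).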
# [12] = TOX21_TRB_BLA_Antagonist_Followup_viability: Viability Assessment in the Tox21 Thyroid Hormone Receptor beta Antagonism Beta-lactamase (BLA) Follow-Up Assay (AID 2283961)
# Procedure, shortened: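 Cytotoxicity is measured in parallel with the antagonist-mode TRβ beta-lactamase screen, using ATP-coupled luciferase luminescence. Engineered HEK293T cells are treated for 18 h with 11-point compound series in triplicate.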
# THRB (gene 7068) [13] = target: THRB (gene 7068) (UniProt P10828); experiment: TOX21_TRB_COA_Antagonist_Followup_ratio: Tox21 Thyroid Hormone Receptor beta Antagonism through Coactivator Recruitment Follow-Up Assay, Ratio (AID 2283967)
# Procedure, shortened: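 GST-TRb LBD 5.0 nM + 0.10% BSA, compound added; fluorescein-SRC-2 peptide 200 nM, Tb-anti-GST Ab 2 nM. TR-FRET, ex 340 / em 520:495 ratio. Norm: DMSO 0%, T3 100%.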
# [14] = TOX21_TR_RXR_BLA_Antagonist_Followup_viability: Viability Assessment in the Tox21 Thyroid Hormone Receptor beta Retinoid X Receptor alpha (RXRa) Antagonism Beta-lactamase (BLA) Follow-Up Assay (AID 2283979)
# Procedure, shortened: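 RXRa-bla HEK293T cells (2,500/well, phenol red-free DMEM, 2% charcoal-stripped FBS) were attached 5 h, then exposed to compounds at 11 concentrations in triplicate for 16 h at 37C. Viability measured by CellTiter-Glo ATP luminescence, bidirectional fitting versus DMSO.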
smiles,measurement,setting,value
CC[C@H]1CN2CCc3cc(OC)c(OC)cc3[C@@H]2C[C@@H]1C[C@H]1NCCc2cc(OC)c(OC)cc21,outcome,[1],inactive
same,outcome,[2],inactive
same,outcome,[3],inactive
same,outcome,[4],inactive
same,outcome,[5],inactive
same,outcome,[6],inactive
same,outcome,[7],inactive
CCOC(=O)[C@H](CCc1ccccc1)N[C@@H](C)C(=O)N1Cc2ccccc2C[C@H]1C(=O)O,outcome,[1],inactive
same,outcome,[2],inactive
same,outcome,[3],inactive
same,outcome,[4],inactive
same,outcome,[5],inactive
same,outcome,[6],inactive
CC(C)(C)NC[C@H](O)COc1cccc2c1CCCC2=O,outcome,[1],inactive
same,outcome,[2],inactive
same,outcome,[3],inactive
same,outcome,[4],inactive
same,outcome,[5],inactive
same,outcome,[6],inactive
CC(=O)O[C@H]1C[C@@H]2CC[C@@H]3[C@H](CC[C@@]4(C)[C@H]3C[C@H]([N+]3(C)CCCCC3)[C@@H]4OC(C)=O)[C@@]2(C)C[C@@H]1[N+]1(C)CCCCC1,outcome,[1],inactive
same,outcome,[2],inactive
same,outcome,[3],inactive
same,outcome,[4],inactive
same,outcome,[5],inactive
same,outcome,[6],inactive
same,outcome,[7],inactive
O=C(/C=C/c1cccc(F)c1)NC1CC1,outcome,[1],inactive
same,outcome,[2],inactive
same,outcome,[3],inactive
same,outcome,[4],inactive
same,outcome,[5],inactive
same,outcome,[6],inactive
same,outcome,[7],inactive
CN[C@H]1CC[C@@H](c2ccc(Cl)c(Cl)c2)c2ccccc21,AC50,[1],33.6 µM (active)
same,AC50,[2],42 µM (active)
same,outcome,[3],inactive
same,AC50,[4],34.6 µM (active)
same,outcome,[5],inactive
same,outcome,[6],inactive
same,AC50,[7],36.8 µM (active)
C[C@H](CCC(=O)O)[C@H]1CC[C@H]2[C@@H]3[C@H](O)C[C@@H]4C[C@H](O)CC[C@]4(C)[C@H]3C[C@H](O)[C@]12C,outcome,[1],inactive
same,outcome,[2],inactive
same,outcome,[3],inactive
same,outcome,[4],inactive
same,outcome,[5],inactive
same,outcome,[6],inactive
same,outcome,[7],inactive
CNc1cc(OC)c(C(=O)N[C@H]2CCN(Cc3ccccc3)[C@H]2C)cc1Cl,outcome,[1],inactive
same,outcome,[2],inactive
same,outcome,[3],inactive
same,outcome,[4],inactive
same,outcome,[5],inactive
same,outcome,[6],inactive
CC(C)OC(=O)c1cc2c(OCC(O)CNC(C)(C)C)cccc2[nH]1 (centres undefined),outcome,[1],inactive
same,outcome,[2],inactive
same,outcome,[3],inactive
same,outcome,[4],inactive
same,outcome,[6],inactive
CCCCCCC,outcome,[1],inactive
same,outcome,[2],inactive
same,outcome,[3],inactive
same,outcome,[4],inactive
same,outcome,[5],inactive
same,outcome,[7],inactive
CCCCC(=O)OCC(=O)[C@H]1[C@H](C)C[C@H]2[C@@H]3C[C@H](F)C4=CC(=O)C=C[C@]4(C)[C@@]3(F)[C@@H](O)C[C@@]21C,outcome,[1],inactive
same,outcome,[2],inactive
same,outcome,[3],inactive
same,outcome,[4],inactive
same,outcome,[6],inactive
CC1(C)S[C@@H]2[C@H](N3C(=O)C(c4ccccc4)NC3(C)C)C(=O)N2[C@H]1C(=O)O (some centres undefined),outcome,[1],inactive
same,outcome,[2],inactive
same,outcome,[3],inactive
same,outcome,[4],inactive
same,outcome,[6],inactive
CC1CC(=O)NN=C1c1ccc(NCC(C)(C)NCC(O)COc2cc(Cl)ccc2C#N)cc1 (centres undefined),outcome,[1],inactive
same,outcome,[2],inactive
same,outcome,[3],inactive
same,outcome,[4],inactive
same,outcome,[7],inactive
CO[C@H]1C[C@H](O[C@H]2[C@H](C)[C@@H](O[C@@H]3O[C@H](C)C[C@H](N(C)C)[C@H]3OC(C)=O)[C@@H](C)C[C@]3(CO3)C(=O)[C@H](C)[C@@H](OC(C)=O)[C@@H](C)[C@@H](C)OC(=O)[C@@H]2C)O[C@@H](C)[C@@H]1OC(C)=O,outcome,[1],inactive
same,outcome,[2],inactive
same,outcome,[3],inactive
same,outcome,[5],inactive
same,outcome,[6],inactive
C1CCCC1,outcome,[1],inactive
same,outcome,[2],inactive
same,outcome,[3],inactive
same,outcome,[5],inactive
same,outcome,[6],inactive
same,outcome,[7],inactive
NS(=O)(=O)c1cc2c(cc1C(F)(F)F)NC(Cc1ccccc1)NS2(=O)=O (centres undefined),outcome,[1],inactive
same,outcome,[2],inactive
same,outcome,[3],inactive
same,outcome,[5],inactive
same,outcome,[6],inactive
same,outcome,[7],inactive
C#CCN(C)Cc1ccccc1,outcome,[1],inactive
same,outcome,[2],inactive
same,outcome,[3],inactive
same,outcome,[4],inactive
same,outcome,[5],inactive
same,outcome,[7],inactive
same,outcome,[8],inactive
same,outcome,[9],inactive
CCC(=O)OCC(=O)[C@@]1(OC(=O)CC)[C@H](C)C[C@H]2[C@@H]3CCC4=CC(=O)C=C[C@]4(C)[C@@]3(F)[C@@H](O)C[C@@]21C,outcome,[1],inactive
same,outcome,[2],inactive
same,outcome,[3],inactive
same,outcome,[4],inactive
same,outcome,[6],inactive
O=P(O)(O)CP(=O)(O)O,outcome,[1],inactive
same,outcome,[2],inactive
same,outcome,[3],inactive
same,outcome,[4],inactive
same,outcome,[6],inactive
same,outcome,[7],inactive
CCCCOc1cc(C(=O)NCCN(CC)CC)c2ccccc2n1,outcome,[1],inactive
same,outcome,[2],inactive
same,outcome,[3],inactive
same,outcome,[4],inactive
same,outcome,[7],inactive
CCCCCCCCC(=O)Cl,outcome,[1],inactive
same,outcome,[2],inactive
same,outcome,[3],inactive
same,outcome,[5],inactive
same,outcome,[6],inactive
Cc1cccc(C)c1NC(=O)CN1CCN(CCCC(c2ccc(F)cc2)c2ccc(F)cc2)CC1,outcome,[1],inactive
same,outcome,[2],inactive
same,outcome,[3],inactive
same,outcome,[4],inactive
same,outcome,[7],inactive
CC(C(=O)O)c1ccc(N2Cc3ccccc3C2=O)cc1 (centres undefined),outcome,[1],inactive
same,outcome,[2],inactive
same,outcome,[3],inactive
same,outcome,[4],inactive
same,outcome,[6],inactive
same,outcome,[7],inactive
same,outcome,[10],inactive
same,outcome,THRB (gene 7068) [11],inactive
same,outcome,[12],inactive
same,outcome,THRB (gene 7068) [13],inactive
same,outcome,[14],inactive
Nc1ccc(NC(=O)c2ccc(N)cc2)cc1,outcome,[1],inactive
same,outcome,[2],inactive
same,outcome,[3],inactive
same,outcome,[4],inactive
same,outcome,[6],inactive
same,outcome,[7],inactive
CC(=O)OC(C)=O,outcome,[1],inactive
same,outcome,[2],inactive
same,outcome,[3],inactive
same,outcome,[5],inactive
same,outcome,[6],inactive
OC[C@H]1O[C@H](O[C@H]2O[C@H](CO)[C@@H](O)[C@H](O)[C@H]2O)[C@H](O)[C@@H](O)[C@@H]1O,outcome,[1],inactive
same,outcome,[2],inactive
same,outcome,[3],inactive
same,outcome,[5],inactive
same,outcome,[6],inactive
Cc1cccc(Oc2ccccc2)c1,outcome,[1],inactive
same,outcome,[2],inactive
same,outcome,[3],inactive
same,outcome,[4],inactive
same,outcome,[7],inactive
NC1CCN(c2cccc(Cl)n2)CC1,outcome,[1],inactive
same,outcome,[2],inactive
same,outcome,[3],inactive
same,outcome,[5],inactive
same,outcome,[6],inactive
same,outcome,[7],inactive
O=C(O)CCCC/C=C(\c1ccccc1)c1cccnc1,outcome,[1],inactive
same,outcome,[2],inactive
same,outcome,[3],inactive
same,outcome,[4],inactive
same,outcome,[5],inactive
same,outcome,[7],inactive
